Bioassay records as filed in PubChem.
The list is not random: actives were taken first. Their share in the collection is about 2.7%.
CFTR F508del cor: correctors of CFTR F508del function in bronchial epithelial cells; CFBE cells, YFP halide quenching; stimulated with forskolin plus potentiator P3; % fluorescence drop versus neutral controls; activity (quench increase), % at 7.58 µM; 0.36% of 350,000 active; AID 720511;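 active means mean added fluorescence quench of at least 8% versus neutral control, with both replicates also reaching 8%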;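 further: cells transiently co-express mutant CFTR-F508del with the halide-sensitive YFP; corrector assay measuring rescue of mutant channel to the surface after 24 h compound exposure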
MITF TRPM1 HTS: MITF TRPM1 promoter activation in melanoma cells | SK-MEL-5 TRPM1-promoter luciferase, 24 h; % of positive control, neutral wells = 0 | activation, % at 12.5 µM | 0.75% of 300,000 active;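 active means mean activation of at least 80% with every replicate also reaching 80%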;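 further: 0% = neutral control wells and 100% = parthenolide positive control wells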
Wnt bcat act: activators of Wnt/beta-catenin signaling; Wnt/beta-catenin reporter cell assay, activator, plate reader; activation, % at 9.35 µM; 1.2% of 300,000 active; AID 743398; in the data active means activation above about 30%, passing the limit was not always enough;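 further: 0% = neutral control wells and 100% = positive control wells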
Env fusion inh: inhibitors of HIV Env-mediated cell fusion. AID 651610. inhibition, % at 12.3 µM. 1.1% of 360,000 active. HeLa-JRFL Env/CEM21 cell fusion, luciferase;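 active means mean replicate inhibition score of at least 50 and every replicate individually at or above 50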;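 further: 0% = plate neutral controls and 100% = maraviroc near 300 nM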
GSIS activator: GLuc luminescence reporter in INS-1E cells, primary screen for activators of glucose-dependent secretion of insulin. 0.61% of 370,000 active. activation, % at 16.6 µM. INS-1E GLuc reporter insulin secretion, 2-3 h;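 active means lowest replicate activation of at least 40%, so every replicate reaches that level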;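 further: 0% = median of neutral control wells and 100% = median of IBMX positive control wells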
* marks the source's active call; other numbers are inactive results; [ ] = remark or other dose.

Screening CSc1ccc(/C=N/NC(=O)c2cc(O)cc(O)c2)cc1 returned MITF TRPM1 HTS 36.1, Wnt bcat act 34.5*, Env fusion inh -148.1 and GSIS activator 8.4.
C/C(Cc1ccccc1)=N\NC(=O)CNC(=O)c1ccc(Cl)cc1Cl was read as CFTR F508del cor -2.0, Wnt bcat act -1.1, Env fusion inh -10.0 and GSIS activator 3.7.
`COc1ccc2ccccc2c1/C=N/Nc1cccc(C(=O)O)c1` gave CFTR F508del cor -0.5, MITF TRPM1 HTS 92.8*, Wnt bcat act 6.8, Env fusion inh -21.6 and GSIS activator 12.6.
Screening O=C(Nc1nc(-c2ccc(Cl)cc2)cs1)NC1CCCCC1 returned MITF TRPM1 HTS -7.2, Env fusion inh -13.3 and GSIS activator 7.1.
CC(C)CC#Cc1ccc([C@@H]2[C@@H](CO)N3C(=O)CN(C(=O)c4ccc5c(c4)OCO5)C[C@H]23)cc1 was read as GSIS activator -24.9.
Screening CCCC(NC(=O)c1c(C)noc1C)C12CC3CC(CC(C3)C1)C2 (stereo not drawn) returned CFTR F508del cor -0.1, MITF TRPM1 HTS 7.2, Wnt bcat act -3.6, Env fusion inh 59.8* and GSIS activator 24.7.
Screening N/C(=N\OC(=O)c1ccc(F)cc1)c1ccc(Br)cc1 returned CFTR F508del cor 2.4, MITF TRPM1 HTS 65.6, Wnt bcat act 44.2*, Env fusion inh -26.4 and GSIS activator -4.1.
For O=c1c2c(nc3c(-c4cccc5ccccc45)c[nH]n13)CCC2 the results were MITF TRPM1 HTS 6.9 and GSIS activator -6.3.
CC(OC(=O)c1cccs1)C(=O)NC1CCCCC1C (stereo not drawn) was read as CFTR F508del cor 28.6*, MITF TRPM1 HTS 5.1, Wnt bcat act -0.2 and GSIS activator 14.3.
Screening C[C@H](CO)N1C[C@H](C)[C@@H](CN(C)C(=O)Nc2cccc3ccccc23)Oc2ccc(NC(=O)Cc3ccccc3)cc2C1=O returned GSIS activator 0.5.
For C[C@@H]1CN([C@H](C)CO)S(=O)(=O)c2ccc(/C=C/c3ccccc3)cc2O[C@@H]1CN(C)C(=O)c1ccc2c(c1)OCO2 the results were CFTR F508del cor -5.1, Env fusion inh 4.7[16.7 µM] and GSIS activator -5.1.
`O=C1CCc2cc(S(=O)(=O)N3CCN(c4ccc(F)cc4)CC3)cc3c2N1CC3` gave CFTR F508del cor 0.7, MITF TRPM1 HTS -3.3, Wnt bcat act 0.1 and GSIS activator 47.3*.
O=C(CCc1ccccc1)Nc1ccc2ccccc2n1 was read as CFTR F508del cor 1.9, MITF TRPM1 HTS 100.3*, Wnt bcat act 55.8*, Env fusion inh -102.1 and GSIS activator -16.9.
`C[C@H]1CN([C@@H](C)CO)C(=O)Cc2cc(N(C)C)ccc2O[C@@H]1CN(C)Cc1ccc(Cl)c(Cl)c1` gave CFTR F508del cor -4.1, Env fusion inh 53.6[16.7 µM] and GSIS activator -25.7.
For C[C@H](NC(=O)[C@@H]1[C@@H](CO)[C@@H]2Cn3c(cccc3=O)[C@@H]2N1C(=O)C1CC1)c1ccccc1 the results were CFTR F508del cor -0.3 and GSIS activator 13.6.
For Cc1cc(-n2c(C)cc(C(=O)CSc3ccccn3)c2C)no1 the results were CFTR F508del cor 0.9, MITF TRPM1 HTS 107.2*, Wnt bcat act 21.0, Env fusion inh -81.0 and GSIS activator -23.6.
Screening COc1ccc([N+](=O)[O-])cc1NC(=O)C(C)OC(=O)c1ccccc1C(=O)c1ccc(Cl)cc1 (stereo not drawn) returned MITF TRPM1 HTS -10.8, Env fusion inh 84.8* and GSIS activator -5.0.
Screening O=C(NN=Cc1ccccc1O)c1cccc([N+](=O)[O-])c1 returned CFTR F508del cor 10.5*, MITF TRPM1 HTS -47.1, Wnt bcat act -0.4, Env fusion inh -12.0 and GSIS activator 0.5.
CCC(=O)Nc1ccccc1C(=O)OCC(=O)c1ccc2ccccc2c1 was read as MITF TRPM1 HTS 7.7, Wnt bcat act 50.2* and Env fusion inh -35.6.
`CNc1nc(N)c([N+](=O)[O-])c(NCc2ccccc2)n1` gave MITF TRPM1 HTS 17.2, Wnt bcat act -1.0, Env fusion inh -53.2 and GSIS activator 7.8.
For O=C(CNC1CCCCC1)NN=C(c1ccccc1)c1ccccc1 the results were CFTR F508del cor 11.9*, MITF TRPM1 HTS -11.3, Wnt bcat act -1.9, Env fusion inh 18.2 and GSIS activator -1.4.
For C[C@@H]1CN([C@H](C)CO)C(=O)c2cc(NC(=O)CCCCCC(=O)Nc3ccccc3N)ccc2O[C@H]1CN(C)S(=O)(=O)c1cn(C)cn1 the results were CFTR F508del cor -0.7 and GSIS activator 4.9.
Screening O=S(=O)(Nc1ccc(-c2csc(-c3ccccc3)n2)cc1)c1ccc(F)cc1 returned MITF TRPM1 HTS -1.9.
Cc1ccc(-n2nnnc2SCC(=O)NC(=O)Nc2ccc3c(c2)OCCO3)cc1 was read as CFTR F508del cor 0.3, MITF TRPM1 HTS 31.7, Wnt bcat act 7.5 and GSIS activator -4.3.
`Cc1ccc2c(c1)N(C(=O)CCC(=O)N1CCN(c3ccccn3)CC1)CCO2` gave CFTR F508del cor -0.4, MITF TRPM1 HTS -4.6, Wnt bcat act -3.1 and GSIS activator -17.3.
For Clc1ccc(OCc2nc(-c3ccccn3)no2)c(Br)c1 the results were CFTR F508del cor 1.6, Wnt bcat act 11.4 and Env fusion inh -185.7.
Screening C(=N\Nc1nc2ccccc2[nH]1)/c1ccc2c(c1)OCO2 returned CFTR F508del cor 1.2, MITF TRPM1 HTS 116.5*, Wnt bcat act -1.5, Env fusion inh -48.4 and GSIS activator -6.4.
`Cc1cccc(C(=O)Nc2sc3c(c2C#N)CCCCC3)c1` gave MITF TRPM1 HTS 89.3*.
COC(=O)Cc1nnn2c1[C@@H](C)[C@@H](c1ccccc1Br)O[C@@H](C)C2 was read as CFTR F508del cor -0.3, Wnt bcat act -0.5, Env fusion inh 58.9* and GSIS activator -5.3.
`Fc1ccc(-c2nc3c4ccccc4ccn3c2Cc2ccsc2)cc1` gave CFTR F508del cor 1.0, Wnt bcat act 11.8, Env fusion inh 56.6* and GSIS activator 6.0.
COc1ccccc1C#Cc1ccc2c(c1)O[C@@H](CN(C)Cc1cccnc1)[C@@H](C)CN([C@@H](C)CO)S2(=O)=O was read as CFTR F508del cor 2.9 and GSIS activator -5.7.
For Cc1cc(NC(=O)CCC(=O)N(C2CC2)C2(C(=O)NC3CCCC3)CCC(C)CC2)no1 (stereo not drawn) the results were MITF TRPM1 HTS -5.9, Wnt bcat act -1.7 and Env fusion inh 99.7*.
For O=C(c1ccc(F)cc1)N1CC(=O)N2[C@@H](CO)[C@@H](c3ccc(C#CC4CC4)cc3)[C@@H]2C1 the results were CFTR F508del cor 0.3 and GSIS activator 0.9.
Cc1ccc(S(=O)(=O)N2CCC(=O)N(C(COCc3cccc(C(F)(F)F)c3)Cc3ccccc3)CC2)cc1 (stereo not drawn) was read as CFTR F508del cor 2.1, MITF TRPM1 HTS 16.1, Wnt bcat act -7.0, Env fusion inh 56.1* and GSIS activator -23.9.
CC(Nc1cc(C)cc(C)c1)=[N+](C)CCNS(=O)(=O)c1ccc(Cl)cc1 was read as CFTR F508del cor 0.7, MITF TRPM1 HTS 5.4, Wnt bcat act -1.7, Env fusion inh 60.9* and GSIS activator 12.4.
